From the supplement of paper PMC12645437, “Orthogonal IMiD-Degron Pairs Induce Selective Protein Degradation in Cells” (ACS Chemical Biology, 2025)
Whole data set: some 8,300 sequences, median “log2 fold change of degron read counts, EGFP-low vs EGFP+ sorted cells (limma voom), compound-induced degradation” near -1.1, cut for the highest 2% near 3.2. The sample holds the highest values, similar sequences and a random draw of the others, so the mix is not that of the screen.

T1: CRBN, Q96SW2
T1 chain: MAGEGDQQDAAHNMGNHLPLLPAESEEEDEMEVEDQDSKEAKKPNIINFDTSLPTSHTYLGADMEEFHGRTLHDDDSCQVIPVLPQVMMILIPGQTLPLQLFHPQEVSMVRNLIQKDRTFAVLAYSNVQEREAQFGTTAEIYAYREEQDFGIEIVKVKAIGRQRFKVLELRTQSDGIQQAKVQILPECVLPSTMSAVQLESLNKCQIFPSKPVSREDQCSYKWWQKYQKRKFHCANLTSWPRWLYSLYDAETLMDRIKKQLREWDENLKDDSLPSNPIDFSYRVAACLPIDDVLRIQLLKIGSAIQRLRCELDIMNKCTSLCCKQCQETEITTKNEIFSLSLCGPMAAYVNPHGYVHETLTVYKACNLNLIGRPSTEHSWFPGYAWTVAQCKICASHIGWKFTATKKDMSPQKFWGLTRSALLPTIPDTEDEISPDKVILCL

B1: 46L_47F_49E_50I_52G_53F_54D_55C_67L_, Q9UKT9 (peptide)
chain: LFCEICGFDCTQKGNLLRHIKL
B2: 46F_47I_49N_50Q_52G_53A_54C_55F_67L_, Q9UKT9 (peptide)
chain: FICNQCGACFTQKGNLLRHIKL
B3: 46F_47K_49P_50I_52G_53H_54A_55F_67L_, Q9UKT9 (peptide)
chain: FKCPICGHAFTQKGNLLRHIKL
B4: 46F_47H_49P_50I_52G_53H_54W_55F_67L_, Q9UKT9 (peptide)
chain: FHCPICGHWFTQKGNLLRHIKL
B5: 46F_47E_49E_50I_52G_53A_54G_55F_67L_, Q9UKT9 (peptide)
chain: FECEICGAGFTQKGNLLRHIKL
B6: 46F_47L_49E_50I_52G_53A_54G_55F_67L_, Q9UKT9 (peptide)
chain: FLCEICGAGFTQKGNLLRHIKL
B7: 46F_47Q_49E_50I_52G_53A_54G_55F_67L_, Q9UKT9 (peptide)
chain: FQCEICGAGFTQKGNLLRHIKL
B8: 46F_47W_49E_50I_52G_53A_54G_55F_67L_, Q9UKT9 (peptide)
chain: FWCEICGAGFTQKGNLLRHIKL
B9: 46F_47Y_49E_50I_52G_53A_54G_55F_67L_, Q9UKT9 (peptide)
chain: FYCEICGAGFTQKGNLLRHIKL
B10: 46F_47G_49E_50I_52G_53A_54G_55F_67L_, Q9UKT9 (peptide)
chain: FGCEICGAGFTQKGNLLRHIKL
B11: 46F_47G_49N_50I_52G_53A_54L_55F_67L_, Q9UKT9 (peptide)
chain: FGCNICGALFTQKGNLLRHIKL
B12: 46F_47T_49E_50I_52G_53R_54V_55F_67L_, Q9UKT9 (peptide)
chain: FTCEICGRVFTQKGNLLRHIKL
B13: 46F_47R_49P_50I_52G_53R_54L_55F_67L_, Q9UKT9 (peptide)
chain: FRCPICGRLFTQKGNLLRHIKL
B14: 46F_47D_49P_50I_52G_53R_54M_55F_67L_, Q9UKT9 (peptide)
chain: FDCPICGRMFTQKGNLLRHIKL
B15: 46F_47R_49N_50Q_52G_53H_54R_55F_67L_, Q9UKT9 (peptide)
chain: FRCNQCGHRFTQKGNLLRHIKL
B16: 46F_47F_49E_50V_52G_53A_54C_55F_67L_, Q9UKT9 (peptide)
chain: FFCEVCGACFTQKGNLLRHIKL
B17: 46F_47W_49E_50V_52G_53A_54C_55F_67L_, Q9UKT9 (peptide)
chain: FWCEVCGACFTQKGNLLRHIKL
B18: 46F_47C_49E_50V_52G_53A_54C_55F_67L_, Q9UKT9 (peptide)
chain: FCCEVCGACFTQKGNLLRHIKL
B19: 46F_47N_49E_50V_52G_53A_54C_55F_67L_, Q9UKT9 (peptide)
chain: FNCEVCGACFTQKGNLLRHIKL
B20: 46F_47A_49E_50V_52G_53A_54C_55F_67L_, Q9UKT9 (peptide)
chain: FACEVCGACFTQKGNLLRHIKL
B21: 46F_47K_49E_50V_52G_53A_54C_55F_67L_, Q9UKT9 (peptide)
chain: FKCEVCGACFTQKGNLLRHIKL
B22: 46F_47H_49E_50V_52G_53A_54C_55F_67L_, Q9UKT9 (peptide)
chain: FHCEVCGACFTQKGNLLRHIKL
B23: 46F_47E_49E_50V_52G_53A_54C_55F_67L_, Q9UKT9 (peptide)
chain: FECEVCGACFTQKGNLLRHIKL
B24: 46F_47D_49E_50V_52G_53A_54C_55F_67L_, Q9UKT9 (peptide)
chain: FDCEVCGACFTQKGNLLRHIKL
B25: 46F_47G_49E_50V_52G_53A_54C_55F_67L_, Q9UKT9 (peptide)
chain: FGCEVCGACFTQKGNLLRHIKL
B26: 46L_47E_49N_50Q_52G_53F_54W_55C_67L_, Q9UKT9 (peptide)
chain: LECNQCGFWCTQKGNLLRHIKL
B27: 46F_47Y_49D_50I_52G_53A_54V_55F_67L_, Q9UKT9 (peptide)
chain: FYCDICGAVFTQKGNLLRHIKL
B28: 46F_47C_49N_50Q_52G_53R_54T_55F_67L_, Q9UKT9 (peptide)
chain: FCCNQCGRTFTQKGNLLRHIKL

Molecular target: T1, CRBN, Q96SW2
Assay: log2 fold change of degron read counts, EGFP-low vs EGFP+ sorted cells (limma voom), compound-induced degradation; higher = more compound-induced degradation of the degron-EGFP fusion; degrons are variants of IKZF1/3 zinc finger 2; compound dose not given here
Settings: Jurkat, 18 h
[1] = compound: compound 19 (5-tert-butyl-thalidomide)
[2] = compound: compound 22 (5-morpholino-thalidomide)
[3] = compound: compound 33 (diphenyl IMiD analogue)
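Further: pooled lentiviral library of zinc finger degron-EGFP fusions in mCherry-positive Jurkat cells, FACS-sorted after compound exposure, with degron abundance counted by next-generation sequencing.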

Sequence	log2 fold change of degron read counts [1]	log2 fold change of degron read counts [2]	log2 fold change of degron read counts [3]	log2 fold change of degron read counts (compound: thalidomide)
B1	-1.8	-2.4	-2.23	-1.77
B2	-2.25	-1.71	-0.536	-1.25
B3	-2.73	-2.8	-3.02	-2
B4	-1.67	-2.48	-1.12	-1.62
B5	1.97	-1.47	0.9	1.53
B6	2.55	-0.336	1.28	0.798
B7	2.81	1.87	1.48	3.09
B8	3.64	2.88	1.29	-0.285
B9	3.64	3.17	2.39	0.707
B10	2.12	0.308	1.02	-0.108
B11	-0.269	0.462	1.6	-0.293
B12	-2.27	-1.55	-0.702	-0.137
B13	-1.83	-0.827	0.758	0.687
B14	-0.392	-0.463	1.09	1.7
B15	-2.19	-2.67	-2.63	-2.17
B16	3.55	3.51	2.56	1.24
B17	3.64	3.77	2.8	1.25
B18	2.54	2.27	2.88	2.26
B19	2.1	0.177	0.1	-0.55
B20	3.76	2.16	1.45	0.401
B21	-0.0189	-2.37	-2.27	-0.751
B22	2.22	2.25	1.49	0.274
B23	0.0523	-1.58	1.91	2.18
B24	0.736	-1.47	0.552	-0.0895
B25	3.58	2.6	1.86	0.497
B26	-1.99	-1.69	-1.79	-1.63
B27	2.92	2.45	1.34	-1.18
B28	-2.96	-2.98	-2.8	-2.49
